Assay outcomes from PubChem BioAssay.
IL-1B inflam inh – qHTS for Inhibitors of Inflammasome Signaling: IL-1-beta AlphaLISA Primary Screen; THP-1 LPS/ATP IL-1B secretion, AlphaLISA, 16 h; active compounds read low; activity change, % at 57.5 µM; 360,000 tested, 4.7% active; AID 743279, 2014; in the data active = activity change below about -50%; inconclusive = mostly about -30% to -49%
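Secreted IL-1B measured by AlphaLISA bead assay after 16 h compound exposure of THP-1 cells; compounds (final up to 57.5 uM) added 1 h before LPS (250 ng/mL) and ATP (1.25 mM) stimulation; lower signal means less secretion.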
HT1080 IDH1KD tx – qHTS for induction of synthetic lethality in tumor cells producing 2HG: qHTS for the HT-1080-IDH1KD cell line; HT-1080 IDH1 knockdown viability, ATP luminescence, 48 h; Potency, µM (titrated, usually from 46.1 µM), inactives show at the highest dose activity, negative = toxicity, usual class: cytotoxic; 360,000 tested, 2% active; AID 686971, 2013;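 also: potency is read from the fitted curve at half-maximal effect; 0% = DMSO wells and -100% = cell-free medium wells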
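% activity derives from luminescence (CellTiter-Glo), normalised to DMSO and no-cell wells. HT-1080-IDH1KD cells, 750/well, had 48 h compound exposure at 37 °C.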
HT1080NT lethal – qHTS for induction of synthetic lethality in tumor cells producing 2HG: qHTS for the HT-1080-NT fibrosarcoma cell line. HT-1080-NT fibrosarcoma viability, CellTiter-Glo ATP luminescence, 48 h. Potency, µM (series often up to 46.1 µM), for the others: at the top dose activity, negative = less viability, actives largely listed as cytotoxic. 360,000 tested, 1.6% active. AID 686970, 2013;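 also: NT is the 2HG producing partner of a matched IDH1 knockdown line; potency is read from the fitted curve at half-maximal effect; 0% = DMSO-treated cells and -100% = media-only wells without cells; nearly all actives have a fitted effect of over 55% in size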
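A 48-hour cytotoxicity screen used HT-1080-NT cells plated 2 hours before compound delivery. ATP-based CellTiter-Glo luminescence measured viability, normalized to DMSO and no-cell controls.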
DT40 TDP1 no CPT – qHTS for Inhibitors of human tyrosyl-DNA phosphodiesterase 1 (TDP1): qHTS in cells in absence of CPT; 420,000 tested, 15% active; DT40 Tdp1-/- hTDP1 cells, no CPT, ATP luminescence, 48 h; Potency, µM (top dose mostly 46.2 µM), without a hit: top-dose activity change, negative = growth inhibition, actives largely listed as inhibitors; also: potency is read from the fitted curve at half-maximal effect; nearly all actives have a fitted effect of over 55% in size
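Chicken DT40 Tdp1-/- cells complemented with human TDP1, screened without camptothecin (DMSO vehicle only), 400 cells/well. Compounds pin-transferred, cells incubated at 37 °C for at least 48 hr. Growth read as ATP-dependent luminescence (CellTiter-Glo, 30 min at RT).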
TDP1 cell CPT – qHTS for Inhibitors of human tyrosyl-DNA phosphodiesterase 1 (TDP1): qHTS in cells in presence of CPT; Potency, µM (top dose mostly 46.2 µM), for the others: at the top dose activity change, negative = growth inhibition, actives largely listed as inhibitors; 420,000 tested, 12% active; chicken DT40 Tdp1-/-;hTDP1 cells + 20 nM CPT, ATP luminescence, 48 h; also: potency is read from the fitted curve at half-maximal effect; nearly all actives have a fitted effect of over 55% in size
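Cell growth measured by CellTiter-Glo luminescence after a minimum 48 h, 37 C compound exposure with 20 nM CPT in Tdp1-knockout DT40 cells stably expressing hTDP1, seeded 400/well; qHTS titration format.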
Active calls of the source: *; i = inactive; u = inconclusive; x = no result given. Only some compounds are listed: those with a hit (about 19% of all), similar ones and a draw of the others. Unless noted, calls follow the shape of the dose curve; as a rule, active = well fitted curve in the direction sought with a large enough effect; inconclusive = small, poorly fitted or top-dose-only effect, or another doubt; inactive = no such curve, though single readings can be large; an effect the other way counts as inactive or inconclusive. Unless noted, % is scaled to controls: 0 for no effect and ±100 for the full control effect.

SMILES	IL-1B inflam inh	HT1080 IDH1KD tx	HT1080NT lethal	DT40 TDP1 no CPT	TDP1 cell CPT
COc1cccc(CCNC(=O)C2CCC(=O)N(C3CC3)C2)c1OC (centres undefined)	11	3%	-2%	16%	-5%
Cc1ccc2[nH]cc(S(=O)(=O)c3ccc(C(C)C)cc3)c(=O)c2c1	-3	-12%	-8%	-3%	3%
C#CCNC(=O)C[C@@H]1C[C@@]2(C(=O)OCC)CCC=C2N(Cc2ccco2)C1=O	28	13%	13%	-6%	1%
COc1ccc(C2CC(c3c(O)n(C4CCCCC4)c(=O)[nH]c3=O)=Nc3ccccc3S2)cc1 (centres undefined)	x	x	x	7%	6%
CC(C)(C)n1nnnc1C1c2ccccc2C(=O)N1CCc1c[nH]c2ccccc12 (centres undefined)	35	1%	-2%	-21%	u
CCOC(=O)c1ccc(Nc2nnc(C(C)(C)C)c(=O)[nH]2)cc1	-91*	u	-24%	23µM*	u
Cc1cccc(-n2nc(CC#N)c(C#N)c2N)c1	u	1%	-8%	-29%	-5%
Cc1ccc(S(=O)(=O)Nc2ccccc2-c2ccccc2NS(=O)(=O)c2ccc(C)cc2)cc1	7	u	u	u	u
Cc1cc(NC(=O)COC(=O)CCNS(=O)(=O)c2ccccc2)n(-c2ccccc2)n1	10	4%	6%	-5%	0%
O=C(c1cccnc1)c1ncc(C(F)(F)F)cc1Cl	19	2%	3%	-1%	-14%
COC(=O)[C@@H]1CCCN1Cc1ccc2c(c1)CN(Cc1nccs1)CCO2	x	x	x	2%	-3%
COCCCNC(=O)CCc1nc2cccnc2n1Cc1ccccc1	1	-5%	7%	-4%	-3%
CNc1nc2cc([N+](=O)[O-])c([N+](=O)[O-])cc2nc1NC	0	3.3µM*	3.3µM*	3.3µM*	2.3µM*
O=C(/C=C/c1cccnc1)c1ccc(NC(=O)c2cccc(Br)c2)cc1	-25	-15%	-13%	3.2µM*	7.1µM*
CN1CCN(CC(=O)Nc2ccc(Cl)cc2Cl)CC1	-8	-1%	-7%	-1%	-13%
CCN(CC)S(=O)(=O)c1ccc(OCC(=O)NCc2ccco2)cc1	-1	2%	5%	-19%	u
CC(C)(C)c1ccc(-n2ncc3c2CCCC3NC(=O)c2ccco2)cc1 (centres undefined)	56	-23%	-19%	15µM*	21µM*
O=C(COC(=O)c1ccc(Cl)nc1)Nc1ccc2c(c1)OCO2	6	-6%	2%	0%	-8%
COc1ccc(CN(C)Cc2nc(Cc3cccc(F)c3)no2)c2cccnc12	1	-26%	-7%	2.9µM*	12µM*
Cc1cccc(OCCNC(=O)c2cc(C3CC3)nc3c2cnn3C(C)C)c1	2	-2%	-10%	-1%	7%
C=C(C)CCC1(C)NC(=O)N(c2ccccc2)N1 (centres undefined)	x	15µM*	9.2µM*	-18%	-2%
COc1cccc(C(C)(O)c2nc(-c3ccc4c(c3)OCO4)cs2)c1 (centres undefined)	0	-28%	-9%	21µM*	15µM*
COC(=O)c1cccc(CSc2nc3ccccc3[nH]2)c1	3	-12%	0%	16µM*	u
CCOc1ccc(CCNC(=O)CCc2c(C)nc3c(c(C)nn3-c3ccccc3)c2C)cc1OCC	x	x	x	13µM*	15µM*
